# Results published in paper PMC11062922 (Nature Chemical Biology, 2023).
# Where two headings read alike, the source gives them in different places.
# Columns and labels:
# [1] = tested on: CDC42BPB; design: species or system human, MV4-11 + K-562 + COLO205 + SK-N-BE2 + OVCAR-8; details: read-out: apparent Kd; compound concentrations: 100 nM and 1000 nM (sheet 'Samples'), CATDS: 0.117626319285852; n = 1
# [2] = tested on: CIT; design: species or system human, MV4-11 + K-562 + COLO205 + SK-N-BE2 + OVCAR-8; details: read-out: apparent Kd; compound concentrations: 100 nM and 1000 nM (sheet 'Samples'), CATDS: 0.106368492262706; n = 1
# [3] = tested on: CLK1; design: species or system human, MV4-11 + K-562 + COLO205 + SK-N-BE2 + OVCAR-8; details: read-out: apparent Kd, compound concentrations: 100 nM and 1000 nM (sheet 'Samples'), n = 1
# [4] = tested on: CLK4; design: species or system human, MV4-11 + K-562 + COLO205 + SK-N-BE2 + OVCAR-8; details: read-out: apparent Kd, compound concentrations: 100 nM and 1000 nM (sheet 'Samples'), n = 1
# [5] = tested on: MARK3; design: species or system human, MV4-11 + K-562 + COLO205 + SK-N-BE2 + OVCAR-8; details: read-out: apparent Kd; compound concentrations: 100 nM and 1000 nM (sheet 'Samples'), CATDS: 9.9321002689151103E-2; n = 1
# [6] = tested on: MELK; design: species or system human, MV4-11 + K-562 + COLO205 + SK-N-BE2 + OVCAR-8; details: read-out: apparent Kd; compound concentrations: 100 nM and 1000 nM (sheet 'Samples'), CATDS: 9.4221597644958896E-2; n = 1
# [7] = tested on: PHKG2; design: species or system human, MV4-11 + K-562 + COLO205 + SK-N-BE2 + OVCAR-8; details: read-out: apparent Kd; compound concentrations: 100 nM and 1000 nM (sheet 'Samples'), CATDS: 0.61617859145014098; n = 1
# [8] = tested on: CAMK2B; design: species or system human, MV4-11 + K-562 + COLO205 + SK-N-BE2 + OVCAR-8; details: read-out: apparent Kd, n = 1
# [9] = tested on: CDC42BPG; design: species or system human, MV4-11 + K-562 + COLO205 + SK-N-BE2 + OVCAR-8; details: read-out: apparent Kd; compound concentrations: 100 nM and 1000 nM (sheet 'Samples'), CATDS: 0.32700083085172899; n = 1
# [10] = tested on: TGFBR2; design: species or system human, MV4-11 + K-562 + COLO205 + SK-N-BE2 + OVCAR-8; details: read-out: apparent Kd; compound concentrations: 100 nM and 1000 nM (sheet 'Samples'), CATDS: 0.26695766684010303; n = 1
# [11] = tested on: CAMKK2; design: species or system human, MV4-11 + K-562 + COLO205 + SK-N-BE2 + OVCAR-8; details: read-out: apparent Kd; compound concentrations: 100 nM and 1000 nM (sheet 'Samples'), CATDS: 3.10077731514018E-2; n = 1
# [12] = tested on: CSNK1D; design: species or system human, MV4-11 + K-562 + COLO205 + SK-N-BE2 + OVCAR-8; details: read-out: apparent Kd; compound concentrations: 100 nM and 1000 nM (sheet 'Samples'), CATDS: 3.1213203175664998E-2; n = 1
# [13] = tested on: EIF2AK1; design: species or system human, MV4-11 + K-562 + COLO205 + SK-N-BE2 + OVCAR-8; details: read-out: apparent Kd; compound concentrations: 100 nM and 1000 nM (sheet 'Samples'), CATDS: 3.5611911741364403E-2; n = 1
# [14] = tested on: FER; design: species or system human, MV4-11 + K-562 + COLO205 + SK-N-BE2 + OVCAR-8; details: read-out: apparent Kd; compound concentrations: 100 nM and 1000 nM (sheet 'Samples'), CATDS: 4.34234720684002E-2; n = 1
# [15] = tested on: GAK; design: species or system human, MV4-11 + K-562 + COLO205 + SK-N-BE2 + OVCAR-8; details: read-out: apparent Kd; compound concentrations: 100 nM and 1000 nM (sheet 'Samples'), CATDS: 0.16140378921040499; n = 1
# [16] = tested on: IGF1R; design: species or system human, MV4-11 + K-562 + COLO205 + SK-N-BE2 + OVCAR-8; details: read-out: apparent Kd; compound concentrations: 100 nM and 1000 nM (sheet 'Samples'), CATDS: 3.6183356665864301E-2; n = 1
# [17] = tested on: INSR; design: species or system human, MV4-11 + K-562 + COLO205 + SK-N-BE2 + OVCAR-8; details: read-out: apparent Kd; compound concentrations: 100 nM and 1000 nM (sheet 'Samples'), CATDS: 4.1283599015515197E-2; n = 1
# [18] = tested on: MAPK10; design: species or system human, MV4-11 + K-562 + COLO205 + SK-N-BE2 + OVCAR-8; details: read-out: apparent Kd; compound concentrations: 100 nM and 1000 nM (sheet 'Samples'), CATDS: 0.121038756107581; n = 1
# [19] = tested on: MAPK8; design: species or system human, MV4-11 + K-562 + COLO205 + SK-N-BE2 + OVCAR-8; details: read-out: apparent Kd; compound concentrations: 100 nM and 1000 nM (sheet 'Samples'), CATDS: 0.11476451358793401; n = 1
# [20] = tested on: MAPK9; design: species or system human, MV4-11 + K-562 + COLO205 + SK-N-BE2 + OVCAR-8; details: read-out: apparent Kd; compound concentrations: 100 nM and 1000 nM (sheet 'Samples'), CATDS: 6.9052364835720206E-2; n = 1
# [21] = tested on: NUAK1; design: species or system human, MV4-11 + K-562 + COLO205 + SK-N-BE2 + OVCAR-8; details: read-out: apparent Kd; compound concentrations: 100 nM and 1000 nM (sheet 'Samples'), CATDS: 3.4302390396245802E-2; n = 1
# [22] = tested on: PRKD2; design: species or system human, MV4-11 + K-562 + COLO205 + SK-N-BE2 + OVCAR-8; details: read-out: apparent Kd; compound concentrations: 100 nM and 1000 nM (sheet 'Samples'), CATDS: 3.5974174305942498E-2; n = 1
# [23] = tested on: PRKD3; design: species or system human, MV4-11 + K-562 + COLO205 + SK-N-BE2 + OVCAR-8; details: read-out: apparent Kd; compound concentrations: 100 nM and 1000 nM (sheet 'Samples'), CATDS: 3.1846341330559601E-2; n = 1
# [24] = tested on: PTK2B; design: species or system human, MV4-11 + K-562 + COLO205 + SK-N-BE2 + OVCAR-8; details: read-out: apparent Kd; compound concentrations: 100 nM and 1000 nM (sheet 'Samples'), CATDS: 8.6310597132222E-2; n = 1
# [25] = tested on: PTK2; design: species or system human, MV4-11 + K-562 + COLO205 + SK-N-BE2 + OVCAR-8; details: read-out: apparent Kd; compound concentrations: 100 nM and 1000 nM (sheet 'Samples'), CATDS: 5.1603916843062203E-2; n = 1
# [26] = biological target: Q6ZSR9 (human, UniProt Q6ZSR9); design: species or system MV4-11 + K-562 + COLO205 + SK-N-BE2 + OVCAR-8; details: read-out: apparent Kd; compound concentrations: 100 nM and 1000 nM (sheet 'Samples'), CATDS: 3.1507778196600798E-2; n = 1
# Q6ZSR9, sequence (Q6ZSR9 whole entry, looked up): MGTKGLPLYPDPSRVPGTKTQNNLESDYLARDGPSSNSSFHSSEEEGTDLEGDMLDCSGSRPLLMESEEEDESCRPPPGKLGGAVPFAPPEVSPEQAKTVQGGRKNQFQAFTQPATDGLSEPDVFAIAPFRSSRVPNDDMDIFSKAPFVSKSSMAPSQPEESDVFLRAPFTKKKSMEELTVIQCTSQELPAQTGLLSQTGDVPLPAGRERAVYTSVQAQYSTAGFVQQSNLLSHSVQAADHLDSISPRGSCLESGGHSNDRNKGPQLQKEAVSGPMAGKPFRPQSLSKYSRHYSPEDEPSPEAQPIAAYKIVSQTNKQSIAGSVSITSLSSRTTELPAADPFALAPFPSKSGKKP
# [27] = tested on: RPS6KA1; design: species or system human, MV4-11 + K-562 + COLO205 + SK-N-BE2 + OVCAR-8; details: read-out: apparent Kd; compound concentrations: 100 nM and 1000 nM (sheet 'Samples'), CATDS: 3.19128363140119E-2; n = 1
# [28] = tested on: TNK1; design: species or system human, MV4-11 + K-562 + COLO205 + SK-N-BE2 + OVCAR-8; details: read-out: apparent Kd; compound concentrations: 100 nM and 1000 nM (sheet 'Samples'), CATDS: 0.144330390511521; n = 1
# [29] = tested on: TTK; design: species or system human, MV4-11 + K-562 + COLO205 + SK-N-BE2 + OVCAR-8; details: read-out: apparent Kd; compound concentrations: 100 nM and 1000 nM (sheet 'Samples'), CATDS: 8.7899385258393206E-2; n = 1
# [30] = tested on: MAPK14; design: species or system human, MV4-11 + K-562 + COLO205 + SK-N-BE2 + OVCAR-8; details: read-out: apparent Kd; compound concentrations:100 nM and 1000 nM (sheet 'Samples'); n = 1
# [31] = tested on: MAPKAPK2; design: species or system human, MV4-11 + K-562 + COLO205 + SK-N-BE2 + OVCAR-8; details: read-out: apparent Kd; compound concentrations:100 nM and 1000 nM (sheet 'Samples'); n = 1
smiles,measurement,setting,value
FC1=CC(C3=NC2=CC(OC)=C(OC)C=C2C(N[C@H]4[C@H]([C@](C)(O)C)CNC4)=N3)=C(O)C=C1.Cl.Cl [CCT241533],potency estimated from few doses,[1],1010 nM
same,potency estimated from few doses,[2],1490 nM
same,potency estimated from few doses,[3]; CATDS: 0.214527954353402,163 nM
same,potency estimated from few doses,[4]; CATDS: 0.24205596503661,121 nM
same,potency estimated from few doses,[5],2010 nM
same,potency estimated from few doses,[6],2590 nM
same,potency estimated from few doses,[7],20.8 nM
CC(=O)c1cccc(NC(=O)NC2CCN(c3ccnc(Nc4ccc(F)cc4)n3)C2)c1 (stereo not shown) [GSK1379710A],potency estimated from few doses,"[8]; compound concentrations: 100 nM and 1000 nM (sheet 'Samples'), CATDS: 0.45537516387232402",658 nM
same,potency estimated from few doses,[9],1220 nM
same,potency estimated from few doses,[10],2000 nM
COc1cc(N2CCN(C(C)C)CC2)ccc1Nc1nc(Nc2ccc(F)cc2C(N)=O)c2cc[nH]c2n1 [GSK1220512A],potency estimated from few doses,[11],2210 nM
same,potency estimated from few doses,[3]; CATDS: 5.1220055062038403E-2,361 nM
same,potency estimated from few doses,[4]; CATDS: 6.3001679315381406E-2,213 nM
same,potency estimated from few doses,[12],2140 nM
same,potency estimated from few doses,[13],1180 nM
same,potency estimated from few doses,[14],587 nM
same,potency estimated from few doses,[15],38 nM
same,potency estimated from few doses,[16],1110 nM
same,potency estimated from few doses,[17],691 nM
same,potency estimated from few doses,[18],59.2 nM
same,potency estimated from few doses,[19],64.7 nM
same,potency estimated from few doses,[20],172 nM
same,potency estimated from few doses,[21],1380 nM
same,potency estimated from few doses,[22],1130 nM
same,potency estimated from few doses,[23],1930 nM
same,potency estimated from few doses,[24],108 nM
same,potency estimated from few doses,[25],354 nM
same,potency estimated from few doses,[26],2040 nM
same,potency estimated from few doses,[27],1910 nM
same,potency estimated from few doses,[28],44.9 nM
same,potency estimated from few doses,[29],104 nM
FC(F)(F)c1ccccc1-c1cc(-c2c[nH]nc2-c2ccccn2)ccn1 [GW679396X],potency estimated from few doses,[8]; compound concentrations:100 nM and 1000 nM (sheet 'Samples'),628 nM
same,potency estimated from few doses,[30],845 nM
same,potency estimated from few doses,[31],941 nM
